According to PubChem BioAssay (Tox21):
Inconclusive results are not listed. Activity calls are given as the source filed them. Unless noted, the call rests on the fitted dose curve; in most records, active means well fitted curve in the direction sought with a large enough effect in the repeat runs; inconclusive means weak or mixed curves; inactive means no such curve, though single readings can be large; an effect the other way counts as inactive or inconclusive.

Legend:
[1] = qHTS assay to identify aromatase inhibitors - cell viability counter screen (AID 743084); conditions: MCF-7 aro ERE viability, CellTiter-Fluor, 24 h; series mostly up to 70.3 µM;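 further: cells stimulated with testosterone during compound exposure; nearly all actives have a fitted effect of over 55% in size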
[2] = biological target: Aryl hydrocarbon receptor (Homo sapiens) (UniProt P35869); assay: qHTS assay to identify small molecule that activate the aryl hydrocarbon receptor (AhR) signaling pathway (AID 743085); conditions: HepG2 AhR-luc (HG2L7.5c1), luciferase, 24 h; series mostly up to 70.3 µM;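 further: HG2L7.5c1 human HepG2 liver cells with stably integrated DRE-driven firefly reporter; nearly all actives have a fitted effect of over 15% in size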
In short: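 HepG2 cells stably carrying a 20-DRE firefly luciferase reporter (HG2L7.5c1) treated with compound for 24 hr at 37C. Luciferase read by ONE-Glo luminescence, with CellTiter-Fluor viability read first.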

[3] = qHTS assay to identify small molecule that activate the aryl hydrocarbon receptor (AhR) signaling pathway - cell viability counter screen (AID 743086); conditions: HepG2-AhR-luc viability, CellTiter-Fluor, 24 h; series mostly up to 70.3 µM;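 further: HepG2 liver cells carrying the AhR DRE luciferase reporter; nearly all actives have a fitted effect of over 45% in size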
In short: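 HepG2-AhR-luc (HG2L7.5c1) cells, 4000/well, treated 24 h at 37 C with compound; viability measured as CellTiter-Fluor fluorescence after 30 min in the same wells as the luciferase read.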

[4] = biological target: Peroxisome proliferator-activated receptor gamma (Homo sapiens) (UniProt P37231); assay: qHTS assay to identify small molecule agonists of the peroxisome proliferator-activated receptor gamma (PPARg) signaling pathway (AID 743094; active means well fitted activation curve with a large enough effect in the signal ratio in the repeat runs, not every such curve was filed as active; the % refers to the signal ratio); conditions: HEK293H PPARg-UAS-bla, beta-lactamase FRET ratio, 17 h; series mostly up to 57 µM
In short: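 GeneBLAzer PPARg UAS-bla HEK293H cells were plated, rested 5 h, then exposed to compounds for 17 h at 37C. Beta-lactamase activity was read by LiveBLAzer B/G FRET substrate fluorescence after 1 h at room temperature.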

[5] = qHTS assay to identify small molecule antagonists of the peroxisome proliferator-activated receptor gamma (PPARg) signaling pathway - cell viability counter screen (AID 743194); conditions: PPARg-bla HEK293H viability, CellTiter-Glo luminescence, 17 h, co-treated with 50 nM rosiglitazone; series mostly up to 62.6 µM; further: nearly all actives have a fitted effect of over 55% in size
In short: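 Cytotoxicity counter screen in PPARg-bla HEK293H cells, same wells as reporter assay. Compounds plus 50 nM rosiglitazone (final) for 17 h at 37 C, then viability read by CellTiter-Glo luminescence.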

[6] = qHTS assay for small molecule agonists of the antioxidant response element (ARE) signaling pathway (AID 743202; active means well fitted activation curve with a large enough effect in the signal ratio in the repeat runs, not every such curve was filed as active; the % refers to the signal ratio); conditions: HepG2 ARE-bla reporter, beta-lactamase FRET, 16 h; series mostly up to 73.3 µM
In short: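 ARE-bla HepG2 cells (beta-lactamase reporter under the antioxidant response element), plated 5 hours, then exposed to compounds 16 hours at 37 C. LiveBLAzer B/G FRET substrate added for 2 hours at room temperature; fluorescence intensity read.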

[7] = qHTS assay for small molecule agonists of the antioxidant response element (ARE) signaling pathway - cell viability counter screen (AID 743203; calls by dose curve; further: nearly all actives have a fitted effect of over 55% in size); conditions: ARE-bla HepG2 viability, CellTiter-Glo luminescence, 16 h; series mostly up to 73.3 µM
In short: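 ARE-bla HepG2 cells were plated, rested 5 h at 37C/5% CO2, then exposed to compounds in DMSO for 16 h. Viability was read as CellTiter-Glo luminescence after 30 min at room temperature, in the same wells as the ARE screen.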

[8] = qHTS assay for small molecule activators of the heat shock response signaling pathway - cell viability counter screen (AID 743209); conditions: HSE-bla HeLa viability, CellTiter-Glo luminescence, 5 h; series mostly up to 62.6 µM; further: nearly all actives have a fitted effect of over 50% in size
In short: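 HSE-bla HeLa cells plated overnight, then exposed to Tox21 compounds (23 nL in DMSO) for 5 h at 37 C. After the bla reporter read, CellTiter-Glo was added in the same wells and luminescence read after 30 min at room temperature.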

[9] = qHTS assay for small molecule activators of the heat shock response signaling pathway (AID 743210; active means well fitted activation curve with a large enough effect in the signal ratio in the repeat runs, with a control signal flat, not every such curve was filed as active; the % refers to the signal ratio); conditions: HeLa HSE-bla reporter, beta-lactamase ratio, 5 h; series mostly up to 62.6 µM
In short: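 HSE-bla HeLa cells (beta-lactamase reporter under heat shock response elements), plated overnight, then exposed to compounds 5 h at 37 C; LiveBLAzer B/G FRET substrate added, 2.5 h at room temperature, fluorescence intensity read.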

[10] = qHTS assay to identify small molecule agonists of the peroxisome proliferator-activated receptor delta (PPARd) signaling pathway - cell viability counter screen (AID 743211); conditions: PPARd-bla HEK293H viability, CellTiter-Glo luminescence, 17 h; series mostly up to 62.6 µM; further: nearly all actives have a fitted effect of over 55% in size
In short: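 PPARd-bla HEK293H cells (3000/well) were pre-incubated 5 h at 37 C, then exposed to compound for 17 h at 37 C. After 2 h with LiveBLAzer substrate, CellTiter-Glo was added to the same wells; luminescence read after 30 min at room temperature.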

[11] = biological target: Peroxisome proliferator-activated receptor delta (Homo sapiens) (UniProt Q03181); assay: qHTS assay to identify small molecule agonists of the peroxisome proliferator-activated receptor delta (PPARd) signaling pathway (AID 743212; calls by dose curve); conditions: HEK293H PPARd-UAS-bla, beta-lactamase FRET ratio, 17 h; series mostly up to 62.6 µM
In short: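 GeneBLAzer UAS-bla HEK293H cells carrying a PPARδ construct were exposed to compounds at 37 °C. Beta-lactamase activity was read by FRET fluorescence after 2 h at room temperature with LiveBLAzer B/G substrate.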

[12] = qHTS assay to identify small molecule antagonists of the peroxisome proliferator-activated receptor delta (PPARd) signaling pathway - cell viability counter screen (AID 743213); conditions: PPARd-bla HEK293H viability, CellTiter-Glo luminescence, 17 h; series mostly up to 62 µM; further: nearly all actives have a fitted effect of over 50% in size
In short: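 Agonist-stimulated (L165041, 300 nM final) HEK293H PPARd UAS-bla cells are exposed to compounds for 17 h at 37 C, and ATP-based luminescence (CellTiter-Glo) from the same wells reports cytotoxicity.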

[13] = biological target: Bile acid receptor (Homo sapiens) (UniProt Q96RI1); assay: qHTS assay to identify small molecule antagonists of the farnesoid-X-receptor (FXR) signaling pathway (AID 743217; active means well fitted inhibition curve with a large enough effect in the signal ratio in the repeat runs, not every such curve was filed as active; the % refers to the signal ratio); conditions: HEK293T FXR-UAS-bla, beta-lactamase ratio, CDCA-stimulated, 16 h; series mostly up to 62.6 µM
In short: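 FXR-UAS-bla HEK 293T cells (beta-lactamase reporter) given compound plus chenodeoxycholic acid (50 uM final), 16 h at 37C. LiveBLAzer B/G FRET substrate added for 2 h at room temperature; fluorescence read.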

[14] = qHTS assay to identify small molecule agonists of the farnesoid-X-receptor (FXR) signaling pathway - cell viability counter screen (AID 743218); conditions: FXR-bla HEK293T viability, CellTiter-Glo luminescence, 16 h; series mostly up to 62.6 µM; further: nearly all actives have a fitted effect of over 45% in size
In short: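 FXR-UAS-bla HEK 293T cells exposed to compounds for 16 h at 37C. Cytotoxicity read in the same wells by CellTiter-Glo luminescence after 30 min at room temperature, following the beta-lactamase FRET read.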

[15] = biological target: Bile acid receptor (Homo sapiens) (UniProt Q96RI1); assay: qHTS assay to identify small molecule agonists of the farnesoid-X-receptor (FXR) signaling pathway (AID 743220; active means well fitted activation curve with a large enough effect in the signal ratio in the repeat runs, not every such curve was filed as active; the % refers to the signal ratio); conditions: HEK293T FXR-UAS-bla, beta-lactamase FRET ratio, 16 h; series mostly up to 62.6 µM
In short: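 Beta-lactamase reporter under UAS control in GeneBLAzer FXR HEK 293T cells (5000/well) measured with LiveBLAzer FRET substrate after 2 h at room temperature. Compound exposure lasted 16 h at 37C.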

[16] = qHTS assay to identify small molecule antagonists of the farnesoid-X-receptor (FXR) signaling pathway - cell viability counter screen (AID 743221; active means well fitted cell-killing curve with a large enough effect in the repeat runs, not every such curve was filed as active; further: nearly all actives have a fitted effect of over 50% in size); conditions: FXR-bla HEK293T viability, CellTiter-Glo luminescence, 16 h; series mostly up to 62.6 µM
In short: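 GeneBLAzer FXR-UAS-bla HEK 293T cells, compound plus chenodeoxycholic acid (50 uM final), 16 h at 37 C. CellTiter-Glo added to the same wells after the beta-lactamase read; luminescence read after 30 min at room temperature as viability.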

[17] = biological target: Peroxisome proliferator-activated receptor delta (Homo sapiens) (UniProt Q03181); assay: qHTS assay to identify small molecule antagonists of the peroxisome proliferator-activated receptor delta (PPARd) signaling pathway (AID 743215; active means well fitted inhibition curve with a large enough effect in the signal ratio in the repeat runs, not every such curve was filed as active; the % refers to the signal ratio); conditions: HEK293H PPARd-UAS-bla, beta-lactamase FRET ratio, antagonist, 17 h; series mostly up to 62 µM
In short: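 PPARd-bla HEK293H cells (UAS-bla reporter) preincubated 5 h, then given compound plus 300 nM final L165041 agonist for 17 h at 37 C. Beta-lactamase activity read by LiveBLAzer B/G FRET substrate fluorescence after 2 h at room temperature.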

[18] = biological target: Peroxisome proliferator-activated receptor gamma (Homo sapiens) (UniProt P37231); assay: qHTS assay to identify small molecule antagonists of the peroxisome proliferator-activated receptor gamma (PPARg) signaling pathway (AID 743191; calls by dose curve; further: nearly all actives have a fitted effect of over 30% in size); conditions: HEK293H PPARg-UAS-bla, beta-lactamase ratio, antagonist, 17 h; series mostly up to 62.6 µM
In short: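 GeneBLAzer PPARg UAS-bla HEK293H cells, 5 h post-plating, exposed to compounds 17 h at 37C. LiveBLAzer B/G FRET substrate added for 1 h at room temperature; beta-lactamase reporter read by fluorescence intensity.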

[19] = biological target: Vitamin D3 receptor (Homo sapiens) (UniProt P11473); assay: qHTS assay to identify small molecule agonists of the vitamin D receptor (VDR) signaling pathway (AID 743222; calls by dose curve); conditions: HEK293T VDR-UAS-bla, beta-lactamase FRET ratio, 16 h; series mostly up to 63.5 µM
In short: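 VDR-bla cells plated 4 h at 37 C, then exposed to compounds for 16 h at 37 C. Beta-lactamase reporter activity measured by fluorescence after 2 h room-temperature loading with LiveBLAzer B/G FRET substrate.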

[20] = biological target: Vitamin D3 receptor (Homo sapiens) (UniProt P11473); assay: qHTS assay to identify small molecule antagonists of the vitamin D receptor (VDR) signaling pathway (AID 743223; active means well fitted inhibition curve with a large enough effect in the signal ratio in the repeat runs, not every such curve was filed as active; the % refers to the signal ratio); conditions: VDR-UAS-bla HEK293T, beta-lactamase FRET ratio, 16 h; series mostly up to 61 µM
In short: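 VDR-bla cells were treated with compound plus 3 nM final 1alpha,25-dihydroxyvitamin D3 for 16 h at 37C. Beta-lactamase reporter read by B/G FRET substrate fluorescence after 2 h at room temperature. qHTS format.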

Measured: Potency

Vitamin D3 receptor (Homo sapiens), sequence (P11473 whole entry, looked up): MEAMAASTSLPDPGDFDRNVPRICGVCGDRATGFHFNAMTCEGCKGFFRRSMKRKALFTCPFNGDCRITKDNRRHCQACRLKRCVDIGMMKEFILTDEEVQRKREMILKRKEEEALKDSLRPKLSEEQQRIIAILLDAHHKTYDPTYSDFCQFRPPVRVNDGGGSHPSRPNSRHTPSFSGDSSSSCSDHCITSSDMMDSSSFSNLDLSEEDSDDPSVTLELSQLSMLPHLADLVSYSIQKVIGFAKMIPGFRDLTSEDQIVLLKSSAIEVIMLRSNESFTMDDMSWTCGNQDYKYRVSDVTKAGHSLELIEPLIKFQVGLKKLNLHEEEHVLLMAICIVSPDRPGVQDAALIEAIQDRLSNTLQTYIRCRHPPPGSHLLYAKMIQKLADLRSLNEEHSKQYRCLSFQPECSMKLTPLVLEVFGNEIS
Peroxisome proliferator-activated receptor gamma (Homo sapiens), sequence (P37231 whole entry, looked up): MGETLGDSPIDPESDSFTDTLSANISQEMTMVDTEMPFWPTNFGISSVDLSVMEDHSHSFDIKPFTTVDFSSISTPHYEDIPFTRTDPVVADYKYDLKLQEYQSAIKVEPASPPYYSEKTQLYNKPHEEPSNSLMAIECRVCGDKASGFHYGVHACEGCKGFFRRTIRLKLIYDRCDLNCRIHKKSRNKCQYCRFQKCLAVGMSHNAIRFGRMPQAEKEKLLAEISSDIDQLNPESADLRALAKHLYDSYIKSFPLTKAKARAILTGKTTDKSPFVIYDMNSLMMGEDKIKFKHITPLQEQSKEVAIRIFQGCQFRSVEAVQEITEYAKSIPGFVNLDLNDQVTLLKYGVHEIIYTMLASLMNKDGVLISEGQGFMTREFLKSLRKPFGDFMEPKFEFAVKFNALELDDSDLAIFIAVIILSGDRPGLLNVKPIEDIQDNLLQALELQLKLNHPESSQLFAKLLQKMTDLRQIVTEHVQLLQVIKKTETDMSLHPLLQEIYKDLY
Aryl hydrocarbon receptor (Homo sapiens), sequence (P35869 whole entry, looked up): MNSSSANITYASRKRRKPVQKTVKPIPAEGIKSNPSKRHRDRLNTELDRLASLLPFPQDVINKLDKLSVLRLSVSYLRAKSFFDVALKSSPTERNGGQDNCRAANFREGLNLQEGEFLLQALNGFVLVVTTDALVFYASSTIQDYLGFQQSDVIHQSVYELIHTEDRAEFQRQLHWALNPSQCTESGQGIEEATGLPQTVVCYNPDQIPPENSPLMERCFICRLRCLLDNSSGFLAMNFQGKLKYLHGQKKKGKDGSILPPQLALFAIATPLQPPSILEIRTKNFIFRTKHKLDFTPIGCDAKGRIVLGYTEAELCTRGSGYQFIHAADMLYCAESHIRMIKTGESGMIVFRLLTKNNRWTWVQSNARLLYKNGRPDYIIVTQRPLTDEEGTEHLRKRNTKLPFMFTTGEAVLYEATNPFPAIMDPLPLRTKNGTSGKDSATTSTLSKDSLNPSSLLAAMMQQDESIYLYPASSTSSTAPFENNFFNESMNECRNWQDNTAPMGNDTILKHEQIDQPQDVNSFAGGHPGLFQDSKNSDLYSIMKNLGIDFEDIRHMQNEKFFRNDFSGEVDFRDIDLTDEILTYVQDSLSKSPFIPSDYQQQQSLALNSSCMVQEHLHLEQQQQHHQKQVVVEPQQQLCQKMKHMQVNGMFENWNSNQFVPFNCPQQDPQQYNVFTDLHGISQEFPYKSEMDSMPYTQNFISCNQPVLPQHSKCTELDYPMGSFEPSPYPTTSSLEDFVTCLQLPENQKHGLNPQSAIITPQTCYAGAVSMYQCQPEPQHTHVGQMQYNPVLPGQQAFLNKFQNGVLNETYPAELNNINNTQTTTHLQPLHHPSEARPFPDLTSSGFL
Peroxisome proliferator-activated receptor delta (Homo sapiens), sequence (Q03181 whole entry, looked up): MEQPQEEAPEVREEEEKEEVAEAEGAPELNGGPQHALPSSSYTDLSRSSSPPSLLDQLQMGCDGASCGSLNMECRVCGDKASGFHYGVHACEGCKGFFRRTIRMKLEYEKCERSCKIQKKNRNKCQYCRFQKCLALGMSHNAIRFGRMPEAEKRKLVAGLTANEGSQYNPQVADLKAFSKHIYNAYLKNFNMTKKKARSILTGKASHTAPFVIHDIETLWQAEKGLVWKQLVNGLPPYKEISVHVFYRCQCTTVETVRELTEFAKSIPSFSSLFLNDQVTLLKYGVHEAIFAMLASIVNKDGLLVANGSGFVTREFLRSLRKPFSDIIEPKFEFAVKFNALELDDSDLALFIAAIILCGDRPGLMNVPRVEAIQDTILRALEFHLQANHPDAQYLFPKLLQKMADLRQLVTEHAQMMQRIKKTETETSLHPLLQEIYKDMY
Bile acid receptor (Homo sapiens), sequence (Q96RI1 whole entry, looked up): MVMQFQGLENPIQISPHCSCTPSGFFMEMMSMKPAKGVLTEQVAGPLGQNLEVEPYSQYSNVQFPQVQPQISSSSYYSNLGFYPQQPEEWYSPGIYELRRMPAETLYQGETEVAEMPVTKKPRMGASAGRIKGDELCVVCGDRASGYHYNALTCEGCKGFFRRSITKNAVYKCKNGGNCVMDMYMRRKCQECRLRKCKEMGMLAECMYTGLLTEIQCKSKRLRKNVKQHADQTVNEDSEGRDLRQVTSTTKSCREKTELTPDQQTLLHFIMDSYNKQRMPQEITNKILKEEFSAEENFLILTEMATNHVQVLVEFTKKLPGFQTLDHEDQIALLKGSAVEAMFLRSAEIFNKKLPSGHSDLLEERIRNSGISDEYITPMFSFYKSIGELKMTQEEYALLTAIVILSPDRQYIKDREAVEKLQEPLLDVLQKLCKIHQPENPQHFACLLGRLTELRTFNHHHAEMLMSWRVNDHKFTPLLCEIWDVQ

C=CC/C=C/C
inactive: [1] | [2] | [3] | [4] | [5] | [6] | [7] | [8] | [9] | [10] | [11] | [12] | [13] | [14] | [15] | [16]

Cc1ccccc1C(N)=O
inactive: [1] | [2] | [3] | [4] | [5] | [6] | [7] | [8] | [9] | [10] | [11] | [12] | [17] | [13] | [14] | [15] | [16]

CN1CCOC(c2ccccc2)c2ccccc2C1 (centres undefined)
inactive: [1] | [2] | [3] | [4] | [18] | [6] | [7] | [8] | [9] | [10] | [12] | [13] | [14] | [15] | [16]

CCCCOC(=O)[C@H](C)O
inactive: [1] | [2] | [3] | [4] | [18] | [7] | [8] | [10] | [12] | [13] | [16] | [19] | [20]

CC1(C)Cc2cccc(N)c2O1
inactive: [1] | [2] | [3] | [4] | [18] | [6] | [7] | [8] | [10] | [11] | [12] | [17] | [13] | [16] | [19]

N#CCC(=O)NN
inactive: [1] | [2] | [3] | [4] | [18] | [5] | [7] | [8] | [10] | [11] | [12] | [14] | [16] | [19]

COC(=O)c1cccc(Cl)c1
inactive: [1] | [2] | [3] | [4] | [18] | [6] | [7] | [8] | [11] | [12] | [13] | [15] | [16] | [19] | [20]

CN1C[C@@H]2C[C@H]1CN2c1cc2c(cc1F)c(=O)c(C(=O)O)cn2C1CC1
inactive: [1] | [2] | [3] | [4] | [18] | [6] | [7] | [8] | [9] | [10] | [11] | [12] | [17] | [13] | [15] | [16] | [19]

CSc1cnccn1
inactive: [1] | [2] | [3] | [4] | [18] | [5] | [7] | [9] | [10] | [11] | [12] | [17] | [13] | [14] | [16] | [19] | [20]
